Laboratory results from PubChem BioAssay (NCATS).
Inconclusive results are not listed. A number with no mark means an inactive call. Active and inactive are the calls of the source. Calls follow the shape of the dose curve; as a rule, active = well fitted inhibition curve with a large enough effect; inconclusive = small, poorly fitted or top-dose-only effect; inactive = no such curve, though single readings can be large or run the other way.

tested on: Zika virus NS2B-NS3 protease (linked construct); assay: Primary screen NINDS Rhodamine qHTS for Zika virus inhibitors (AID 1347160); details: purified NS2B-NS3 protease, Rhodamine110 substrate fluorescence; series mostly up to 57.1 µM; activity change, negative = inhibition: at the top concentration; also: nearly all actives have a fitted effect of over 55% in size
Outline: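 Single-chain NS2B-NS3 protease, 25 nM, pH 8.0; compounds preincubated 15 min. Activity: Rhodamine110 release from 1.5 microM substrate over 15 min, room temperature, data fitted to 4-parameter Hill.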
% is scaled to controls: 0 for no effect and ±100 for the full control effect.

Row | SMILES | activity change, negative = inhibition [%] | outcome
1 | CCOc1nc2cccc(C(=O)O)c2n1Cc1ccc(-c2ccccc2-c2nn[nH]n2)cc1 | 8.99 | 
2 | Nc1nc2c(ncn2CCC(CO)CO)c(=O)[nH]1 |  | inactive
3 | Nc1ccc(S(=O)(=O)Nc2nccs2)cc1 |  | inactive
4 | CCOc1ccc2ccccc2c1C(=O)N[C@@H]1C(=O)N2[C@@H]1SC(C)(C)[C@@H]2C(=O)O | -6.92 | 
5 | CCN(CC)C(=O)Nc1ccc(OCC(O)CNC(C)(C)C)c(C(C)=O)c1 (stereo unspecified) | -10.8 | 
6 | CN1CCOC(c2ccccc2)c2ccccc2C1 (stereo unspecified) |  | inactive
